Results on 13 compounds are retold here after ChEMBL document CHEMBL2218924, “A broad activity screen in support of a chemogenomic map for kinase signalling research and drug discovery” (Biochem J, 2013).

For assay [1], the target named is T1, Casein kinase II (Homo sapiens) (UniProt P67870+P68400+P19784). The following applies: at 1 µM.
The target in assay [2] is T1, Casein kinase II (Homo sapiens). The note with it: at 10 µM.
In assay [3] the target is Casein kinase II subunit alpha' (Homo sapiens) (UniProt P19784). The note with it: at 1 µM.
Casein kinase II subunit alpha' (Homo sapiens), sequence (P19784 whole entry, looked up): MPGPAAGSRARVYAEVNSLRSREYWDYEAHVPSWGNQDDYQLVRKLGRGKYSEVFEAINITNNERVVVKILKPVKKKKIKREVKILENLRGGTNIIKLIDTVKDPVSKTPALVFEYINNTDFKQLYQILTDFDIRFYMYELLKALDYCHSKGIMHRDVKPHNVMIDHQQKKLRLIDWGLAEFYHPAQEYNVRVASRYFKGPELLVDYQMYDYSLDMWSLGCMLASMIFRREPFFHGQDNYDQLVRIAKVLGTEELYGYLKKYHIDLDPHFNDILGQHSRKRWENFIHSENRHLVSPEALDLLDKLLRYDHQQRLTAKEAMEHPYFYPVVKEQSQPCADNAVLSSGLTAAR
Assay [4] shares this target. The following applies: at 10 µM.
Assay [5] has as its target Dual specificity protein kinase CLK2 (Homo sapiens) (UniProt P49760). The following applies: at 1 µM.
The target is the same in assay [6]. The note with it: at 10 µM.
In assay [7] the target is Dual specificity protein kinase CLK3 (Homo sapiens) (UniProt P49761). The note with it: at 1 µM.
Dual specificity protein kinase CLK3 (Homo sapiens), sequence (P49761 whole entry, looked up): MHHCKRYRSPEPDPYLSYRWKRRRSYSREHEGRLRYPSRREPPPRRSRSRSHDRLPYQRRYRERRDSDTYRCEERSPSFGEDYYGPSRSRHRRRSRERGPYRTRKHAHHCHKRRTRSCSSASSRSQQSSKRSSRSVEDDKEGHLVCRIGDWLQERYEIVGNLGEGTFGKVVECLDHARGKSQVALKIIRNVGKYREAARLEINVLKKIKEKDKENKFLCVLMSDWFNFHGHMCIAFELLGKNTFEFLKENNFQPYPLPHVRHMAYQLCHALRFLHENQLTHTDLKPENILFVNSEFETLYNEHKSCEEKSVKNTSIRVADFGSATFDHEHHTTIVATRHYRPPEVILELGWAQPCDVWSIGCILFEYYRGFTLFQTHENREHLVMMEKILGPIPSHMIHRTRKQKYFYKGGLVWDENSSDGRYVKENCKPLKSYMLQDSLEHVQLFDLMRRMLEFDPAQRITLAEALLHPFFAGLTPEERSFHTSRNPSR
Assay [8] has the same target. The following applies: at 10 µM.
Assay [9] deals with Tyrosine-protein kinase CSK (Homo sapiens) (UniProt P41240). The note with it: at 1 µM.
Tyrosine-protein kinase CSK (Homo sapiens), sequence (P41240 2-450 limits assumed): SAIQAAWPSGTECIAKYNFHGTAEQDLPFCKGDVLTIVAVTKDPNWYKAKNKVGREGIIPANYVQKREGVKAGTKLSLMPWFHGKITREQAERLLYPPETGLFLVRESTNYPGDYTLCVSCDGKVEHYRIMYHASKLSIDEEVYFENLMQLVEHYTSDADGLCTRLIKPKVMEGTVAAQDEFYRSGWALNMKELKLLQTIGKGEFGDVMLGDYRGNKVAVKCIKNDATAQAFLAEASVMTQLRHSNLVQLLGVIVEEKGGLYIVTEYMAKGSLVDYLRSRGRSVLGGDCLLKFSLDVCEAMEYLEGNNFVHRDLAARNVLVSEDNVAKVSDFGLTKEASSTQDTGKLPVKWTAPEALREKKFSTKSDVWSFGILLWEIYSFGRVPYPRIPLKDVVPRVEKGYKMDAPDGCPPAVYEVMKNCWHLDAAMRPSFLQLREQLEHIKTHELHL
Assay [10] has the same target. The following applies: at 10 µM.
The target of assay [11] is Calcium/calmodulin-dependent protein kinase type 1 (Homo sapiens) (UniProt Q14012). The note with it: at 1 µM.
Calcium/calmodulin-dependent protein kinase type 1 (Homo sapiens), sequence (Q14012 whole entry, looked up): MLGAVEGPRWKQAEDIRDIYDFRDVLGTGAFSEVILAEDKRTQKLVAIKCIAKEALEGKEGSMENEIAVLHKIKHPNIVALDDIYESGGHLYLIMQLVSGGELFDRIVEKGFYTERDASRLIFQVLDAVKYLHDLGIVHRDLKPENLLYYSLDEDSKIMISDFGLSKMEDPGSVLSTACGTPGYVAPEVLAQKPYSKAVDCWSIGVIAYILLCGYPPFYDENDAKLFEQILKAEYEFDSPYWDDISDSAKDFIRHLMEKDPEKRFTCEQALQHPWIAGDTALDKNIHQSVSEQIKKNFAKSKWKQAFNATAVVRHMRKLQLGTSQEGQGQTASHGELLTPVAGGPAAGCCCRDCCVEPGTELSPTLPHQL
The target is the same in assay [12]. The note with it: at 10 µM.
Assay [13] deals with Calcium/calmodulin-dependent protein kinase type II subunit beta (Homo sapiens) (UniProt Q13554). The note with it: at 1 µM.
Calcium/calmodulin-dependent protein kinase type II subunit beta (Homo sapiens), sequence (Q13554 whole entry): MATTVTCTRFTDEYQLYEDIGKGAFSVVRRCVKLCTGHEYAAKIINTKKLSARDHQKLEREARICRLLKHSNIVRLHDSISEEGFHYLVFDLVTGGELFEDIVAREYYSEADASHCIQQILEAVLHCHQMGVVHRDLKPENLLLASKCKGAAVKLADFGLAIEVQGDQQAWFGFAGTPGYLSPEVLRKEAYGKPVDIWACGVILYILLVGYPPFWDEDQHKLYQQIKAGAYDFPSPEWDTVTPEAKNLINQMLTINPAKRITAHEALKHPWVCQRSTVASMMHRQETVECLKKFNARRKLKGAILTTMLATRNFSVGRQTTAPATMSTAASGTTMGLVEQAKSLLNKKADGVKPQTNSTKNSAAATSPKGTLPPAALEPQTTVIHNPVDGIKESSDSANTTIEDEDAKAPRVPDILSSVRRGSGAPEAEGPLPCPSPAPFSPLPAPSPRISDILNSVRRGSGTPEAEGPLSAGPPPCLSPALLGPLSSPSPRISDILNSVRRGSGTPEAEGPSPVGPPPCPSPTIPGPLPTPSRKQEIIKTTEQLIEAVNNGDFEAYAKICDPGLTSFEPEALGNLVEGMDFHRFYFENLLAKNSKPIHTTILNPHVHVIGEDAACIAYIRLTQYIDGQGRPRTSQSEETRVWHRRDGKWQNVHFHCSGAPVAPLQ
Assay [14] has the same target. The note with it: at 10 µM.
Assay [15] addresses Calcium/calmodulin-dependent protein kinase type II subunit gamma (Homo sapiens) (UniProt Q13555). The following applies: at 1 µM.
Assay [16] has the same target. The following applies: at 10 µM.
Assay [17] deals with Calcium/calmodulin-dependent protein kinase type II subunit delta (Homo sapiens) (UniProt Q13557). The note with it: at 1 µM.
Calcium/calmodulin-dependent protein kinase type II subunit delta (Homo sapiens), sequence (Q13557 whole entry): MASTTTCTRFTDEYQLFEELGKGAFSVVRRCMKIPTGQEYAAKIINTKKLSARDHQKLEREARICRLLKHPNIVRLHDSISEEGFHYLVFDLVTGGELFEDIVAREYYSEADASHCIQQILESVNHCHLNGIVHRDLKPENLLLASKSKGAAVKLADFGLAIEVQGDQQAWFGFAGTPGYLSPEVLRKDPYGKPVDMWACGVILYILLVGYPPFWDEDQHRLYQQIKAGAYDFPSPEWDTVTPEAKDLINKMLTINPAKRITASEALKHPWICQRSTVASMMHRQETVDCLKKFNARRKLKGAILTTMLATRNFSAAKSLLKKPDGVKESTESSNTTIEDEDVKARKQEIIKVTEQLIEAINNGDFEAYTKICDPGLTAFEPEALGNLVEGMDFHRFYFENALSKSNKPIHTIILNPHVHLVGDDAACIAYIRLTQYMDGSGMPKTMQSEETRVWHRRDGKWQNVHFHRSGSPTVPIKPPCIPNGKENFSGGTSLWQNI
For assay [18] the target is unchanged. The note with it: at 10 µM.
Assay [19] addresses T2, Calcium/calmodulin-dependent protein kinase type IV (Homo sapiens) (UniProt Q16566).
T2 sequence (whole entry): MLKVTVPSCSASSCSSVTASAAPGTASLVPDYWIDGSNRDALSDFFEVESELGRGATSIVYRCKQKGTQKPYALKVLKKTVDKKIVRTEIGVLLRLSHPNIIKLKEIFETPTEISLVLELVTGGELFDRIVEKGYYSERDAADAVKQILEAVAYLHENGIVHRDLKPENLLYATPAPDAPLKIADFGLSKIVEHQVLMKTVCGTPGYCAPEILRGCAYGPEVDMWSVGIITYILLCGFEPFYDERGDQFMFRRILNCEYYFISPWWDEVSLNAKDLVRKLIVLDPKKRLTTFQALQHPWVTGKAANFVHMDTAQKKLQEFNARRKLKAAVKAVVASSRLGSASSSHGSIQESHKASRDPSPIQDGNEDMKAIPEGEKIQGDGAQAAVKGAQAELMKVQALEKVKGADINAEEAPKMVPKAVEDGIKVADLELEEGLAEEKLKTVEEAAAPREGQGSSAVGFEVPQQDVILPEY
The following applies: at 1 µM.

Assay [20] addresses T2, Calcium/calmodulin-dependent protein kinase type IV (Homo sapiens). The note with it: at 10 µM.

Dual specificity protein kinase CLK2 (Homo sapiens), sequence (P49760 whole entry, looked up): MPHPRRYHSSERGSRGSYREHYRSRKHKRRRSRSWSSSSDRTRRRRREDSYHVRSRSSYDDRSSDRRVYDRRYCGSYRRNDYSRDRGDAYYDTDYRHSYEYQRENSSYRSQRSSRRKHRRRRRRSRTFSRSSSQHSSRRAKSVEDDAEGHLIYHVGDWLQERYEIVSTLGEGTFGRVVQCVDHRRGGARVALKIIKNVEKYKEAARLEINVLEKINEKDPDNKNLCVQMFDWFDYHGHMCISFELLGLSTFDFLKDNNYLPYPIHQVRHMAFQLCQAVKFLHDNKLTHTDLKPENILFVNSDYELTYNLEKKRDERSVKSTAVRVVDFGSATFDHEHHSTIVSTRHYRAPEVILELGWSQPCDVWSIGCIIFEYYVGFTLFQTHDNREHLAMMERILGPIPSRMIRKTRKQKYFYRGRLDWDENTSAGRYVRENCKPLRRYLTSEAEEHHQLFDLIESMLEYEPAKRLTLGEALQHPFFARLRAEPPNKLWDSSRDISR
T1 sequence (P19784 whole entry, looked up): as the sequence (P19784 whole entry, looked up) above
T1 sequence (P67870 whole entry, looked up): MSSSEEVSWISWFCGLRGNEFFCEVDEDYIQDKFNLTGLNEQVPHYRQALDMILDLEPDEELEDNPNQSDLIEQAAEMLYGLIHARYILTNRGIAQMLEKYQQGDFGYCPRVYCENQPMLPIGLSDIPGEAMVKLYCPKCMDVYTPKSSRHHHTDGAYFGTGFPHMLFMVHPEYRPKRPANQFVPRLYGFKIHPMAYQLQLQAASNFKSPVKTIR
T1 sequence (P68400 whole entry, looked up): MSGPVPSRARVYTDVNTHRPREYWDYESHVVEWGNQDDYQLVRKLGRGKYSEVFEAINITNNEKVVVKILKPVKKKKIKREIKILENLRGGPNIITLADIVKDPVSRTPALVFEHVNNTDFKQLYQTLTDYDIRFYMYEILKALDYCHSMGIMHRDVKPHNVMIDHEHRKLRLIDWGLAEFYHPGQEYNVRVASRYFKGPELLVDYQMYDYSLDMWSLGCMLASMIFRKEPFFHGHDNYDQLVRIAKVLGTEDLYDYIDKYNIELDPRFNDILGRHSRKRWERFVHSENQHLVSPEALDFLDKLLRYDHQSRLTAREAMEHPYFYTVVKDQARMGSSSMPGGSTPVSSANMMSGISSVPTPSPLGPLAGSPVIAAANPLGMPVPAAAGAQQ
Calcium/calmodulin-dependent protein kinase type II subunit gamma (Homo sapiens), sequence (Q13555 whole entry): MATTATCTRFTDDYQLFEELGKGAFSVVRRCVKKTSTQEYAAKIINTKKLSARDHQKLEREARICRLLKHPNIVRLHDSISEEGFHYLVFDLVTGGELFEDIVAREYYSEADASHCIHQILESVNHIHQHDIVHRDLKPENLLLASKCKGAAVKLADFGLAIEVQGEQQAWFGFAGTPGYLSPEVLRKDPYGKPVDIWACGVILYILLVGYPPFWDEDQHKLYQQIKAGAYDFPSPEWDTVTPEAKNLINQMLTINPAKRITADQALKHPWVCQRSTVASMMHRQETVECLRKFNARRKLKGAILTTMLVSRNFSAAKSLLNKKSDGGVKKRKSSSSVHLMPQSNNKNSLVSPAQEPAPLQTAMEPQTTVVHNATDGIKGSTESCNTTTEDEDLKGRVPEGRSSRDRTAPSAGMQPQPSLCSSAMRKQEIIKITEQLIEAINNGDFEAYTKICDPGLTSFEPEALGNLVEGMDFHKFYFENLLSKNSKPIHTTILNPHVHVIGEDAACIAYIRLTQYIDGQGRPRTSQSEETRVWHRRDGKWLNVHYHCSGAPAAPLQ

In the case of `O=c1cc(-c2cccc3c2Sc2ccccc2S3)oc(N2CCOCC2)c1`, the residual activity worked out at 106% in assay [1]; 109% in [2]; 107% in [3]; 104% in [4]; 104% in assay [5]; 92% in assay [6]. For the same compound, the residual activity came out at 100% in [7]; 87% in [8]; 103% in assay [9]; 99% in assay [10]; 113% in [11]; 87% in assay [12]. The residual activity turned out to be 96% in assay [13]; 82% in assay [14]; 101% in assay [15]; 85% in assay [16]; 96% in assay [17]; 84% in [18]. Also, the residual activity is 114% in assay [19] and 98% in assay [20].
With `CNc1cc2c(Nc3cccc(Br)c3)ncnc2cn1`, the residual activity in [1] came out at 90%; in assay [2] it was 89%; in [3], 118%; in [4] it was 96%; in assay [5], 113%; in assay [6], 98%. For the same compound, the residual activity in assay [7] came out at 95%; in [8] it was 33%; in assay [9] it was 109%; in assay [10], 92%; in assay [11] it was 95%; in assay [12], 65%. Also, the residual activity was found to be 87% in [13]; 51% in [14]; 93% in assay [15]; 32% in [16]; 85% in assay [17]; 42% in [18]. Moreover, the residual activity in [19] is 110%; in assay [20], 56%.
As for `N#C/C(=C(\N)Sc1ccc(N)cc1)c1ccccc1C(F)(F)F`, the residual activity worked out at 96% in assay [1]; 99% in [2]; 108% in assay [3]; 104% in assay [4]; 97% in assay [5]; 94% in assay [6]. Further, the residual activity in assay [7] turned out to be 95%; in assay [8], 92%; in assay [9], 106%; in [10], 87%; in [11], 83%; in [12], 95%. Further, the residual activity in assay [13] was 79%; in assay [14], 86%; in [15], 90%; in assay [16], 86%; in assay [17], 62%; in [18], 47%. Also, the residual activity in assay [19] was determined as 107%; in assay [20], 83%.
As to `NC(=O)c1ccc2[nH]c(-c3ccc(Oc4ccc(Cl)cc4)cc3)nc2c1`, the residual activity came out at 100% in [1]; 92% in [2]; 92% in assay [3]; 102% in assay [4]; 101% in [5]; 104% in assay [6]. The residual activity was 89% in assay [7]; 82% in assay [8]; 105% in assay [9]; 102% in assay [10]; 94% in assay [11]; 92% in assay [12]. In addition, the residual activity came out at 87% in [13]; 43% in [14]; 92% in [15]; 58% in [16]; 91% in [17]; 61% in [18]. In addition, the residual activity in assay [19] and in assay [20] was 108% each time.
In the case of `COc1cc2ncnc(Nc3ccc(O)c(Br)c3)c2cc1OC`, the residual activity in [1] came to 58%; in [2] it was 44%; in assay [3] it was 97%; in [4] it was 38%; in [5], 80%; in assay [6], 30%. For the same compound, the residual activity was 82% in assay [7]; 118% in [8]; 90% in [9]; 76% in assay [10]; 104% in [11]; 61% in [12]. The residual activity is 73% in assay [13]; 62% in assay [14]; 68% in [15]; 18% in [16]; 79% in assay [17]; 28% in [18]. Besides, the residual activity in assay [19] is 122%; in assay [20], 67%.
As for `CC(C)n1cnc2c(NCc3ccccc3)nc(NCCCO)nc21`, the residual activity is 102% in [1]; 94% in [2]; 110% in assay [3]; 108% in assay [4]; 53% in assay [5]; 14% in assay [6]. Moreover, the residual activity in assay [7] was found to be 88%; in [8], 67%; in [9] it was 104%; in [10] it was 100%; in assay [11], 80%; in assay [12], 68%. Also, the residual activity in assay [13] is 84%; in assay [14], 66%; in [15], 94%; in assay [16] it was 59%; in assay [17], 86%; in [18], 58%. The residual activity turned out to be 112% in assay [19] and 90% in assay [20].
As to `COc1ccc(C(=O)Nc2sc3c(c2C(N)=O)CCCC3)cc1OC`, the residual activity stood at 95% in assay [1]; 115% in assay [2]; 126% in assay [3]; 91% in assay [4]; 90% in [5]; 82% in assay [6]. Besides, the residual activity was determined as 50% in [7]; 52% in [8]; 101% in [9]; 99% in assay [10]; 102% in assay [11]; 75% in assay [12]. In addition, the residual activity in assay [13] is 83%; in assay [14], 73%; in [15], 86%; in [16], 66%; in assay [17], 86%; in assay [18] it was 66%. The residual activity in assay [19] was determined as 107%; in assay [20], 85%.
For the compound `O=c1c2ccccc2[nH]c(=S)n1CCN1CCC(=C(c2ccc(F)cc2)c2ccc(F)cc2)CC1`, the residual activity in [1] was found to be 89%; in assay [2], 116%; in [3], 125%; in assay [4], 93%; in assay [5], 115%; in assay [6] it was 94%. The residual activity in assay [7] came to 90%; in assay [8] it was 64%; in assay [9] it was 120%; in assay [10], 98%; in assay [11], 110%; in assay [12] it was 113%. Moreover, the residual activity in [13] stood at 102%; in assay [14], 79%; in [15], 115%; in [16], 100%; in assay [17], 105%; in assay [18], 91%. Moreover, the residual activity was determined as 108% in assay [19] and 95% in assay [20].
For `CN(C)c1ccc(/C=C2\C(=O)Nc3ccccc32)cc1`, the residual activity in assay [1] came to 87%; in assay [2], 108%; in assay [3], 115%; in [4] it was 96%; in assay [5], 86%; in assay [6], 48%. Besides, the residual activity in assay [7] amounted to 77%; in assay [8] it was 13%; in [9], 116%; in assay [10] it was 119%; in [11], 122%; in [12], 116%. Also, the residual activity came out at 101% in assay [13]; 76% in assay [14]; 92% in [15]; 46% in assay [16]; 89% in assay [17]; 35% in assay [18]. The residual activity was found to be 87% in [19] and 89% in assay [20].
In the case of `COc1cc2ncnc(N3CCN(C(=O)Nc4ccc(Oc5ccccc5)cc4)CC3)c2cc1OC`, the residual activity in [1] was 87%; in assay [2] it was 105%; in assay [3], 111%; in assay [4] it was 65%; in assay [5] it was 84%; in assay [6], 55%. The residual activity in assay [7] turned out to be 64%; in assay [8] it was 68%; in assay [9], 109%; in [10] it was 113%; in assay [11], 104%; in assay [12], 97%. The residual activity in assay [13] was found to be 80%; in assay [14], 89%; in assay [15] it was 111%; in assay [16], 100%; in assay [17] it was 104%; in assay [18], 93%. Besides, the residual activity in assay [19] stood at 122%; in assay [20], 97%.
Take `O=C1NC(=O)c2c1c1c3ccccc3[nH]c1c1[nH]c3cc(Br)ccc3c21`: the residual activity in [1] was determined as 104%; in assay [2], 94%; in [3] it was 96%; in [4], 86%; in [5], 98%; in assay [6], 87%. Besides, the residual activity in [7] amounted to 82%; in [8], 81%; in assay [9] it was 96%; in assay [10] it was 84%; in assay [11] it was 89%; in assay [12], 70%. In addition, the residual activity in [13] came to 92%; in assay [14], 66%; in assay [15], 18%; in [16] it was 21%; in assay [17] it was 15%; in assay [18] it was 18%. The residual activity in [19] came to 103%; in assay [20], 99%.
In the case of `CCOc1cc2ncnc(Nc3cccc(Br)c3)c2cc1OCC`, the residual activity was 89% in [1]; 104% in assay [2]; 113% in assay [3]; 95% in assay [4]; 102% in assay [5]; 68% in assay [6]. Besides, the residual activity in assay [7] came out at 92%; in assay [8], 59%; in [9], 95%; in assay [10], 66%; in [11], 107%; in assay [12], 84%. The residual activity in [13] was determined as 91%; in [14], 64%; in [15], 82%; in assay [16], 40%; in assay [17], 85%; in assay [18] it was 38%. The residual activity in assay [19] is 97%; in assay [20], 93%.
Turning to `Cn1cc(/C=C2\C(=O)Nc3ccc(S(N)(=O)=O)cc32)c2ccccc21`, the residual activity in [1] was determined as 79%; in [2], 111%; in assay [3] it was 124%; in assay [4], 80%; in [5] it was 35%; in assay [6], 14%. For the same compound, the residual activity in [7] was 45%; in assay [8], -3%; in assay [9], 114%; in assay [10], 92%; in assay [11] it was 54%; in assay [12], 12%. Moreover, the residual activity is 65% in assay [13]; 58% in assay [14]; 23% in assay [15]; -1% in assay [16]; 23% in [17]; 7% in assay [18]. Moreover, the residual activity was 120% in assay [19] and 62% in assay [20].
